The record followed here is PubChem BioAssay (NCI).

Compounds without any hit were thinned out: in the full panel of roughly 83,000, 20% have a hit.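 For each line, cells grew in 96-well plates with the test compound present at a single concentration for 48 hours.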 Calls of active or inactive are those of the source.

The test deals with MCF7 breast. In words: NCI-60 one-dose screen, 48 h (100 = growth as untreated, 0 = no growth, -100 = all killed). To be noted: 10 µM unless noted. How it is done:
Growth inhibition of the MCF7 human tumor cell line is measured as a screen for anti-cancer activity. Cells are grown in 96 well plates and exposed to the test compound for 48 hours. Compounds are tested at a single concentration, which is 10^-5 M for most compounds. The reported endpoint is percent growth (GI% or GIPRCNT), where numbers from 0 - 100% represent growth inhibition, and numbers from -100% - 0 represent cell death. For example, a value of 40 represents 60% growth inhibition. A value of 0 means no net growth occurred over the course of the experiment. A value of -40 indicates 40% of cells at the beginning of the experiment died by the end of the experiment. A value of -100 means all cells are dead at the end of the experiment.
NCI-60 Human Tumor Cell Lines Screen was performed using the standard one-dose NCI protocol, which is described in more detail at https://dtp.cancer.gov/discovery_development/nci-60/default.htm.
Compounds with GIPRCNT values below 10 were considered active. Activity score was based on GIPRCNT using the following formula: […]
Score is 0 for GIPRCNT values of 100 or above, 50 for GIPRCNT values of 0, and 100 for GIPRCNT values of -100.
`N#Cc1nc(-c2ccccc2)oc1S(=O)(=O)N1CCCCC1`: the growth is 29.2% (inactive).

Consider `C#Cc1nc(C2=C(C)C(O)/C(=N/O)C2)cs1` (stereo not given), for which the growth was 68.5% (inactive).

Turning to `O=C1c2c(c3c4cc(Br)ccc4[nH]c3c3ccc4ccccc4c23)C(=O)N1CCO`, the growth is 34.3% (inactive).

Regarding `COc1cccc(NC2=CC(=O)C(C)=C(C)C2=O)c1`, the growth was 64.1% (inactive).

Regarding `O=C(CN1C(=O)/C(=C/c2ccccc2)SC1=S)N1CCOCC1`, the growth was 80.8% (inactive).

With `Cc1ccccc1NC(=O)/C=C/c1ccc(OCCOc2ccc3c(C)cc(=O)oc3c2)cc1`, the growth is 85.7% (inactive).

For `CCOc1ccc2nc(NC(=O)c3ccc(C(F)(F)F)cc3)sc2c1`, the growth is 98.6% (inactive).

Consider `COc1ccccc1C(=O)CSc1nc(Nc2ccc(S(N)(=O)=O)cc2)c2ccccc2n1`, for which the growth was 44.6% (inactive).

Take `CN1CCN(Cc2ccc(NC(=O)c3cncc(C#Cc4cnc5ccc(N6CCSCC6)nn45)c3)cc2C(F)(F)F)CC1`: the growth is -59.7% (active).

Regarding `CCCCCCNC(=O)Oc1ccc(/C(=C(/C)c2ccccc2)c2ccc(OCCN3CCCCCC3)cc2)cc1`, the growth is 13.6% (inactive).

As to `N#Cc1c(-c2ccc(Cl)cc2)nc(SCc2ccccc2)nc1N1CCNCC1`, the growth was 8.71% (active).

For the molecule `COc1cc(OC)c(C2C(Cl)C(=O)N2Nc2ncnc3ccccc23)cc1OC` (stereo not given), the growth is 83% (inactive).

Turning to `CS(=O)(=O)Nc1ccc(-c2nn(-c3ccc(S(C)(=O)=O)cc3)cc2/C=C/C(=O)c2ccc(NC(=O)CO[N+](=O)[O-])cc2)cc1`, the growth was 94.5% (inactive).

Turning to `O=C(CCCN1C(=O)/C(=C/c2ccccc2F)SC1=S)N1CCOCC1`, the growth was 56.9% (inactive).

`COc1ccc(/C=C2\SC(=Nc3cc(C)on3)NC2=O)cc1`: the growth is 89.2% (inactive).

As for `C=C1CC[C@H]2[C@@](C)(CCC3OC(c4ccc(OCc5cn(C6CC(OC(C)=O)C(OC(C)=O)C(COC(C)=O)O6)nn5)cc4)OC[C@]32C)[C@@H]1/C=C/C1=CCOC1=O` (stereo not given in full), the growth was 44.4% (inactive).

For `[Cl][Ru].c1ccc(-c2cc(-c3ccccn3)nc(-c3ccccn3)c2)cc1.c1ccc(-c2ccnc3c2ccc2c(-c4ccccc4)ccnc23)cc1`, the growth is -28.2% (active).

For `CN1CCc2c(sc3ncnc(N/N=C/c4ccc(Cl)c(Cl)c4)c23)C1`, the growth is -47.2% (active).

In the case of `COc1ccc(NC2=CC(=O)C(C)=C(C)C2=O)cc1`, the growth was 71.9% (inactive).

As for `N#Cc1c(-c2ccc(F)cc2)nc2c(C#N)c(Nc3ccccc3)nn2c1N`, the growth is 91.7% (inactive).

Regarding `C[C@@H]1CN(c2ccc3ncc(C#Cc4cncc(C(=O)Nc5ccc(CN6CCN(C)CC6)c(C(F)(F)F)c5)c4)n3n2)C[C@H](C)O1`, the growth was -64% (active).

As to `CCOC(=O)c1c(Nc2ccccc2)nn2c(N)c(C#N)c(-c3ccc(F)cc3)nc12`, the growth was 67.6% (inactive).

For `CCOC(=O)c1csc(NC(=O)CSc2nc3sc4c(c3c(=O)n2-c2ccc(Cl)cc2)CCCC4)n1`, the growth was 84.3% (inactive).

As to `Clc1ccc2oc3c(NCCCN4CCOCC4)c4ccccc4nc3c2c1`, the growth was 7.12% (active).

Turning to `COc1ccc(-c2nc3ccc(-c4nnc(SCC(=O)Nc5ccc(C(=O)/C=C/c6ccccc6)cc5)o4)cc3[nH]2)cc1OC`, the growth was 78.3% (inactive).

For `COc1ccc(/C=C2\SC(=Nc3cc(C)[nH]n3)NC2=O)cc1`, the growth is 85.5% (inactive).

`COc1ccc(NC(=O)c2sc3nc(-c4cnccn4)cc(-c4cccs4)c3c2N)cc1`: the growth is 57.4% (inactive).

With `Cc1ccc(-c2nc(C(Cl)Cl)nc3cc(-c4ccccc4)nn23)cc1`, the growth is 25.4% (inactive).

As for `Clc1ccc2c(NCCCN3CCOCC3)c3oc4ccccc4c3nc2c1`, the growth was 16.6% (inactive).

As to `Nc1c(C(=O)c2ccc(Br)cc2)oc2nc(-c3cnccn3)cc(-c3cccs3)c12`, the growth was 77.6% (inactive).

As for `CCOC(=O)c1c(Nc2ccccc2)nn2c(-c3ccco3)c(C#N)cnc12`, the growth was 83.2% (inactive).

Consider `COc1ccc(-c2cc(C(=O)N=Nc3c(O)[nH]c4ccccc34)c3ccccc3n2)cc1OC`, for which the growth is 89.9% (inactive).

With `O=C(CSc1nnc(-c2ccc3nc(-c4ccc(Cl)cc4)[nH]c3c2)o1)Nc1ccc(C(=O)/C=C/c2ccc(Cl)cc2)cc1`, the growth was 55.2% (inactive).

`O=c1[nH]c2ccccc2cc1CSc1ccccc1Nc1nccc(-c2ccc(C(F)(F)F)cc2)n1`: the growth is 40.3% (inactive).

On to `Cc1cc(C(NC(=O)CCCCCNc2cccc3c2C(=O)N(C2CCC(=O)NC2=O)C3=O)c2cccnc2)c(O)c2ncccc12` (stereo not given), for which the growth is 12.2% (inactive).

Take `Oc1c(Cl)cc(Cl)c2ccc(CN3CCCCC3)nc12`: the growth is 28.9% (inactive).

For the molecule `CCCC(=O)NC(c1ccc(N(CC)CC)cc1)c1cc(C)c2cccnc2c1O` (stereo not given), the growth is 14.3% (inactive).

`N[C@@H](Cc1cn(-c2ccnc3ccccc23)nn1)C(=O)O`: the growth was 101% (inactive).

Consider `CCN(CC)c1ccc(C=O)c(OCc2cn(CC(=O)Nc3ccc(Cl)cc3)nn2)c1`, for which the growth was 52.9% (inactive).

As to `C#Cc1nc(C2=C(C)/C(=N/OCc3ccccc3)CC2)cs1`, the growth is 49.5% (inactive).
